# An excerpt weighted towards active compounds, which were near 4.1% of everything screened.
# FMDV inh: High Throughput Screening for Foot and Mouth Disease Virus Antivirals; FMDV antiviral cell-based qHTS; Potency, µM (titrated, usually from 57.9 µM), for the others: at the top dose activity change, negative = inhibition, actives largely listed as inhibitors; 1.2% of 410,000 active; calls by dose curve; tested in HEK293T cells; note: read-out not given here; nearly all actives have a fitted effect of over 45% in size
# Sm TGR inh: qHTS Assay for the Inhibitors of Schistosoma Mansoni Peroxiredoxins. 3% of 360,000 active. Potency, µM (highest dose often 114 µM), for inactives: top-dose activity change, negative = inhibition, hits mostly inhibitors. purified TGR, DTNB reduction, TNB absorbance 405 nm. AID 485364, 2010. Schistosoma mansoni thioredoxin glutathione reductase (TGR), Q962Y6; note: nearly all actives have a fitted effect of over 60% in size
#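 Kinetic colorimetric format: TGR-catalysed, NADPH-driven DTNB reduction monitored via TNB absorbance. Enzyme dispensed at 20 nM; compound exposure 15 min at room temperature before reaction start.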
# AmpC inh detg: qHTS Inhibitors of AmpC Beta-Lactamase (assay with detergent); Potency, µM (series often up to 114 µM), for inactives: top-dose activity change, negative = inhibition, most hits filed as inhibitors; AID 485294, 2010; P00811; 0.041% of 370,000 active; AmpC hydrolysis of nitrocefin, absorbance 480 nm, 0.01% Triton;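 note: 0% = no-compound wells and -100% = no-enzyme wells; nearly all actives have a fitted effect of over 25% in size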
# Target sequence (P00811 whole entry, looked up): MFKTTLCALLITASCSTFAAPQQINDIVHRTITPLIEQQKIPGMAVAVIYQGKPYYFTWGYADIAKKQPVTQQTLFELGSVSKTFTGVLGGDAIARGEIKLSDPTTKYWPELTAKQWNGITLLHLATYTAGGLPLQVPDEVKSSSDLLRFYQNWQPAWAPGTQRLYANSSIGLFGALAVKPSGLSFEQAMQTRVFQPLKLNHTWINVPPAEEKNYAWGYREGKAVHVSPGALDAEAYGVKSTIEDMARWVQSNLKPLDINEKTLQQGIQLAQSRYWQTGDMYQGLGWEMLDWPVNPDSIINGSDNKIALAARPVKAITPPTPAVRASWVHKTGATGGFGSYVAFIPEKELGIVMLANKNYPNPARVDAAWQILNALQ
#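 AmpC (5.3 nM in the dispensed reagent) in 20 mM phosphate pH 7.0 with 0.01% (detergent screen) or 0.0001% Triton X-100 was preincubated with compounds for 15 min at room temperature. Nitrocefin was then added from an 800 uM solution, and hydrolysis was followed at 480 nm.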
# AmpC inh no detg: qHTS Inhibitors of AmpC Beta-Lactamase (assay without detergent) | P00811 | AmpC nitrocefin hydrolysis, absorbance 480 nm, 0.0001% Triton | Potency, µM (titrated, usually from 57.1 µM), for the others: top-dose activity change, negative = inhibition, usual class: inhibitors | 0.52% of 330,000 active;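 note: plate controls were no compound for no effect and no enzyme for full effect; nearly all actives have a fitted effect of over 20% in size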
#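 AmpC (5.3 nM in the dispensed reagent) in 20 mM phosphate pH 7.0 with 0.01% (detergent screen) or 0.0001% Triton X-100 was preincubated with compounds for 15 min at room temperature. Nitrocefin was then added from an 800 uM solution, and hydrolysis was followed at 480 nm.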
# AMA1 RON2 block: qHTS for Inhibitors of AMA1-RON; Towards Development of Antimalarial Drug Lead: Primary Screen; Potency, µM (doses to about 58.2 µM), for inactives: at the highest dose activity change, negative = inhibition, usual class: inhibitors; AlphaScreen AMA1-biotinylated RON2 peptide binding; Plasmodium falciparum AMA1 (3D7) - RON2 peptide interaction; 0.2% of 360,000 active;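 note: 0% = vehicle wells and -100% = peptide control; nearly all actives have a fitted effect of over 45% in size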
#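 AMA1 (3D7) with his tag at 25 nM final met compounds first, then biotinylated RON2 peptide at 25 nM; detection used donor plus acceptor beads, 10 µg/mL apiece, read by AlphaScreen after 30 min at room temperature.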
# * = called active by the depositor; ? = inconclusive; . = no result given; [ ] = remark or other dose. Unless noted, calls come from the whole dose curve; as a rule, active = well fitted curve in the direction sought with a large enough effect; inconclusive = small, poorly fitted or top-dose-only effect, or another doubt; inactive = no such curve, though single readings can be large; an effect the other way counts as inactive or inconclusive. Unless noted, % is set by controls: 0 for no effect and ±100 for the full control effect; potency is the fitted concentration of half-maximal effect.
SMILES,FMDV inh,Sm TGR inh,AmpC inh detg,AmpC inh no detg,AMA1 RON2 block
Cc1c(NC(=O)CN(c2ccc(F)cc2)S(=O)(=O)c2ccccc2)c(=O)n(-c2ccccc2)n1C,-24%,10µM*,1%,-22%,1%
CC(=O)c1ccc(NC(=S)Nc2ccc(Br)c(Cl)c2)cc1,-7%,22µM*,-7%,-41%,41%
CC(=O)Nc1c(C)nn(-c2ccc([N+](=O)[O-])cc2)c1C,-7%,-33%,1%,19%,-6%
Cc1onc(-c2c(F)cccc2Cl)c1C(=O)N1CCN(c2ncc(Br)cn2)CC1,28µM*,8%,-5%,91%,-10%
CCOC(=O)Cn1c(=O)n(CC2CCCO2)c2nc(-c3ccc(C)cc3)nc(C(N)=O)c21 (stereo not given),-28%,-2%,4%,.,.
CN(C)CCCNCC(=O)c1c(-c2ccccc2)n(C)c2ccccc12,-11%,50µM*,?,9%,?
CC(=O)/C=C/c1ccc2ccccc2n1,?,89µM*,-3%,-9%,-5%
O=C(NCc1ccccc1F)C1CCN(Cc2cc3ccccc3n2Cc2cccc(Cl)c2)CC1,-18%,13µM*,9%,.,.
Cc1c(C(=O)N2CCN(C)CC2)sc2ncnc(NCC3(c4ccccc4)CCOCC3)c12,-10%,.,.,.,.
c1cnc(N2CCN(c3ncnc4c3oc3ccccc34)CC2)nc1,.,?,?,-11%,.
Cc1ccccc1NC(=O)C1CCN(c2cc(-c3ccccc3)nc3ncnn23)CC1,35µM*,-10%,-2%,-8%,-3%
Cc1cccc(C)c1-n1nnnc1C(c1cc2ccccc2o1)N1CCC(n2c(=O)[nH]c3ccccc32)CC1 (stereo not given),10µM*,.,.,.,-16%
CCc1cc(C(=O)NCc2ccccc2)no1,33%,-1%,-3%,.,.
Cc1ccc(NNC(=O)c2cc(C(C)(C)C)nn2Cc2ccccc2)cc1,-9%,45µM*,20%,-43%,?
CCOC(=O)c1cnc(NCc2ccc(OC)cc2OC)c2ccccc12,8%,-4%,3%,.,.
CCc1ccc(N2C(=O)N(CC(=O)C(C)(C)C)c3ccccc3S2(=O)=O)cc1,?,-2%,1%,.,.
COc1ccc(S(=O)(=O)N2CCCCCC2)cc1NC(=O)CN1C(=O)NC(C)(c2ccccc2)C1=O (stereo not given),-9%,35µM*,-14%,-6%,3%
NS(=O)(=O)c1ccc(NC(=S)Nc2ccc(C(=O)N3CCCCC3)cc2)cc1,-15%,45µM*,-1%,34%,-12%
COc1ccc(Cl)cc1-c1cc(C(=O)NCc2cccc(C(F)(F)F)c2)[nH]n1,10%,.,.,.,1%
COC(=O)c1sccc1NC(=O)c1cccc(F)c1,0%,.,.,.,15%
Cc1ccccc1N/N=C/c1sc(=O)n(Cc2cccc(C(=O)O)c2)c1Cl,-25%,10µM*,-11%,-25%,-13%
COc1ccc(NC(=O)c2noc3c2CSc2ccccc2-3)cc1Cl,11%,7%,15%,.,.
CN1CCc2c(sc3c2C(=O)NC(c2ccccc2)N3)C1 (stereo not given),-20%,-19%,-7%,-10%,21%
CCOc1ccc(CC(=O)NCC(c2cccs2)S(=O)(=O)c2ccc(F)c(C)c2)cc1 (stereo not given),12%,-20%,6%,.,.
COc1ccc(C2CC(=O)N(CC(=O)Nc3ccc(C(F)(F)F)cc3)c3ccccc3S2)cc1 (stereo not given),-24%,8%,23%,.,.
SMILES,FMDV inh,Sm TGR inh,AmpC inh detg,AmpC inh no detg,AMA1 RON2 block
O=C(COC(=O)/C=C/c1ccco1)Nc1ccc(F)cc1Cl,10%,32µM*,-3%,-27%,-16%
O=C(C(Cc1ccccc1)N1C(=O)C2C3C=CC(C3)C2C1=O)N1CCCCCC1 (stereo not given),-6%,79µM*,1%,.,14%
CCOC(=O)[C@]12Cc3cc(OC)c(OC)cc3[C@H]1N(Cc1ccccc1)C(=O)c1ccccc12,-3%,.,.,.,-7%
O=C(Nc1ccc2c(c1)CCC2)C1CCN(c2c3c(nc4ncnn24)CCC3)CC1,?,-31%,-12%,90%,-1%
O=C1CC(c2ccco2)Cc2nc(N3CCc4ccccc4C3)ncc21 (stereo not given),-9%,32µM*,?,-24%,-2%
CC1CCCN(c2ncnc3c2cnn3-c2ccc(F)cc2)C1 (stereo not given),18µM*,2%,-2%,.,.
Cc1nc(CSc2nsc(/C=C/N(C)C)c2C#N)cs1,31%,-1%,0%,20µM*,-11%
Cc1cccc(C(=O)N2CCc3cc(CNS(=O)(=O)c4ccc(Cl)s4)ccc32)c1,-23%,1%,14%,.,.
COc1ccc(C(C)=O)cc1COC(=O)c1c(C)nn(-c2ccccc2)c1C,?,?,3%,116%,-2%
CCCCn1c(CN(C)Cc2ccccc2)nc2c1c(=O)n(C)c(=O)n2C,?,-10%,-1%,?,4%
CCC(=O)Nc1ccc(S(=O)(=O)c2ccc(NC(=O)CC)cc2)cc1,-24%,-4%,-3%,-6%,3%
CCN(CC)c1ccc(/C=N/Nc2cccc(C)c2)c(O)c1,8%,10µM*,-5%,-35%,?
Cc1csc(SCC(=O)c2cc(C)n(Cc3cccs3)c2C)n1,11µM*,-11%,-8%,-20%,32%
COc1cc(CNCCN(C)C)c(Br)cc1OCC(=O)NCc1ccccc1,-1%,-2%,?,-7%,-9%
COc1ccc(NC(=O)CSc2ccc(-c3ccco3)nn2)cc1OC,?,45µM*,-1%,-6%,-7%
CCN(C(=O)CSc1nc2ncccc2[nH]1)c1ccc(C(C)C)cc1,-14%,1%,23%,.,.
Cc1ccc(C)c(-n2nnc(-c3nc(-c4ccc(Cl)cc4)no3)c2N)c1,32%,2%,14%,.,.
O=C(CCNc1ccc(Br)cc1)c1cccc([N+](=O)[O-])c1,11%,0.4µM*,2%,-43%,?
Clc1ccccc1C(c1nnnn1Cc1ccco1)N1CCN(Cc2ccco2)CC1 (stereo not given),-15%,32µM*,-20%,42%,8%
CN(C)c1ccc(C(CNS(=O)(=O)c2ccc(Cl)cc2)N2CCOCC2)cc1 (stereo not given),-7%,-18%,-1%,.,.
CCOc1cc(C(C(=O)NCC2CCCO2)N(C(=O)Cn2nnc3ccccc32)c2ccc(NC(C)=O)cc2)ccc1O (stereo not given),16%,22µM*,-6%,0%,13%
COC(=O)[C@@H]1C[C@@]2(O)[C@@H](O)[C@@H](O)[C@@H](O)C[C@H]2N1Cc1ccc(Cl)cc1,6%,40µM*,-6%,-32%,9%
CCCNC(=O)c1c(N)n(-c2cc(OC)cc(OC)c2)c2nc3ccccc3nc12,?,-19%,-11%,41%,32%
COc1ccccc1C(=O)Nc1ccccc1OCc1cc(=O)n2ccccc2n1,2%,8%,18%,.,.

# From PubChem
